# Screens from PubChem.
# SENP6 block – inhibitors of human SENP6 protease. AID 2599. Q9GZR1. hit rate 1.8% among 330,000. inhibition, % at 10 µM. Recombinant SENP6 catalytic domain, aminoluciferin luminescence;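 active = inhibition above about 50% at the single tested dose, limit read from the data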
# HSP90 inh – blocks HSP90-mediated luciferase refolding in reticulocyte lysate. Rabbit reticulocyte lysate, luciferase refolding luminescence, 3 h. inhibition, % at 5.6 µM. hit rate 0.91% among 290,000;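 active = inhibition above the screen-wide mean plus 3 SD, computed separately per campaign, cut at about 16% in these data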;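 also: inhibitors lower the luminescence because luciferase stays unfolded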
# SENP8 block-1 – SENP8 (human) protease inhibition | inhibition, % at 20 µM | Q96LD8 | recombinant SENP8, Nedd8 substrate fluorescence | AID 602440 | hit rate 0.64% among 360,000; in the data active = inhibition mostly above about 40%, no sharp cut-off; inactive = mostly below about 27%
# Target sequence (Q96LD8 whole entry, looked up): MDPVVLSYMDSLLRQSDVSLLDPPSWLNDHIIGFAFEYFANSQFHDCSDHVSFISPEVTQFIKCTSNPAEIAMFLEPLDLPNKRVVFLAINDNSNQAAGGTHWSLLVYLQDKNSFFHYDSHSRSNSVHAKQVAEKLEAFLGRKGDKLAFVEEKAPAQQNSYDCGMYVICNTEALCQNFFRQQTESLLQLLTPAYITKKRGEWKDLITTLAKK
# SENP8 block-2 – blocks the human protease SENP8; hit rate 1.2% among 330,000; inhibition, % at 10 µM; purified SENP8, Z-RLRGG-aminoluciferin cleavage, luminescence; Q96LD8; in the data active = inhibition above about 50%
# LGR2 antag – inhibitors of bursicon-induced Drosophila LGR2 receptor cAMP signaling | HEK293 LGR2, CRE-luciferase, bursicon-stimulated, 4 h | inhibition, % at 9.99 µM | hit rate 0.35% among 380,000 | AID 720647;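 active = drop in luminescence signal, shown as inhibition above about 50% in the replicate tests, limit read from the data, passing the limit was not always enough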;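 also: agonist challenge used bursicon conditioned medium at about half maximal strength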
# SENP7 block – inhibitors of human SENP7 protease; inhibition, % at 5 µM; hit rate 1.5% among 330,000; Q9BQF6; AID 434973; recombinant SENP7, Z-RLRGG-aminoluciferin luminescence, 40 min;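 active = inhibition above about 50% at the single test dose, limit read from the data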
# HSP90 confirm – HSP90 inhibition, confirmation assay; shares compounds with HSP90 inh; rabbit reticulocyte lysate, luciferase refolding luminescence, 3 h; inhibition, % at 5.9 µM; hit rate 64% among 2,300; AID 1846; in the data active = inhibition above about 18%
# luciferase ctr – firefly luciferase inhibition, HSP90 counter-screen; shares compounds with HSP90 inh; purified native firefly luciferase, luminescence; inhibition, % at 5.9 µM; hit rate 48% among 2,300; AID 1847;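 active = inhibition above the mean inhibition of all tested sample wells plus 3 SD, cut at about 10% in these data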
# SENP8 confirm – human SENP8 inhibition, confirmed | shares compounds with SENP7 block | Recombinant SENP8, Z-RLRGG-aminoluciferin luminescence, 60 min | inhibition, % at 12.5 µM | hit rate 40% among 6,200 | AID 488912;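 active = mean inhibition across replicates above about 50%, limit read from the data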
# SENP6 conf – confirmation of human SENP6 protease inhibitors | hit rate 58% among 6,200 | shares compounds with SENP7 block | recombinant SENP6, Z-RLRGG-aminoluciferin luminescence | inhibition, % at 12.5 µM
# SENP7 conf – confirmation of human SENP7 protease inhibitors; recombinant SENP7, Z-RLRGG-aminoluciferin luminescence, 40 min; inhibition, % at 12.5 µM; shares compounds with SENP7 block; hit rate 69% among 6,200
# Casp3 select – inhibits human caspase-3 in SENP selectivity test | shares compounds with SENP7 block | purified caspase-3, Z-DEVD-aminoluciferin luminescence, 60 min | AID 488918 | inhibition, % at 12.5 µM | hit rate 60% among 6,200;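 active = mean inhibition above about 50%, limit read from the data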
# Target sequence (P42574 28-227 limits assumed): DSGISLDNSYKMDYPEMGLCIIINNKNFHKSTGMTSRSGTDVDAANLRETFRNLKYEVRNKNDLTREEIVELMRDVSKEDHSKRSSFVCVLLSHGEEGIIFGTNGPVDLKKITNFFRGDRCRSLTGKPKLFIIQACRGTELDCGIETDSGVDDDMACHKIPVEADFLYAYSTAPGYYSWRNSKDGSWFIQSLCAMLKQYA
# SENP luc ctr – interferes with luciferase luminescence in SENP counter-screen; shares compounds with SENP7 block; Pre-incubated SENP8/Z-RLRGG-aminoluciferin, luciferase luminescence interference; inhibition, % at 12.5 µM; hit rate 39% among 6,200; AID 488919;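 active = mean inhibition above about 50% when retested at one dose, limit read from the data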
# Numbers stand for hits; 0 = inactive; - = no result given. Only some compounds are listed: those with a hit (about 2.3% of all), similar ones and a draw of the others.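 The calls were made as follows, unless noted: active = mean inhibition above about 50% in the one-dose retest (limit read from the data); inactive = the rest.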
SMILES,SENP6 block,HSP90 inh,SENP8 block-1,SENP8 block-2,LGR2 antag,SENP7 block,HSP90 confirm,luciferase ctr,others
O=C(Cc1ccccc1)N1CCCCN2[C@@H](CO)[C@H](c3ccc(C#Cc4ccccc4)cc3)[C@@H]2C1,-,-,-,-,0,-,-,-,
O=C(Cc1ccccn1)N1CCCCN2[C@H](CO)[C@H](c3ccc(-c4ccc(F)cc4)cc3)[C@H]2C1,-,-,-,-,0,-,-,-,
CC=Cc1ccc2n(c1=O)C[C@@H]1[C@@H](CO)[C@H](C(=O)OC)[C@H]2N1CC1CCCCC1 (mixture of isomers),-,-,-,-,0,-,-,-,
CN(C)C(=O)Oc1ccc(OC(=O)N(C)C)cc1,0,0,0,0,0,0,-,-,
Cc1cc(C(=O)N=Nc2c(O)n(C)c3ccccc23)c(C)o1,91,0,0,79,0,90,-,-,SENP8 confirm=54;SENP6 conf=56;SENP7 conf=0;Casp3 select=0;SENP luc ctr=0
COc1ccc(C2SCC(=O)Nc3c2c(C)nn3C2CCOC(C)(C)C2)cc1 (stereo not drawn),0,19.9,0,0,-,0,0,0,
COc1ccc2c3c([nH]c2c1)C(C)NCC3 (stereo not drawn),0,0,0,0,-,0,-,-,
C=CCn1c(O)c(/C(C)=N/N2CCN(C)CC2)c(=O)[nH]c1=O,0,22.0,0,0,0,0,0,0,
CCCCCCOc1ccc(CN2CCN(C)CC2)cc1,0,18.6,0,0,0,0,38.9,24.8,
CN1CCN(Cc2ccc3ccccc3c2)CC1,0,0,0,0,0,0,-,-,
COC(=O)[C@@H]1[C@@H](CO)[C@@H]2Cn3c(ccc(-c4ccccc4F)c3=O)[C@H]1N2Cc1ccccc1,-,-,-,-,0,-,-,-,
COc1ccc(OCCOc2cccc(C=C3C(=O)NC(=O)NC3=O)c2)cc1,0,24.9,-,0,-,0,44.9,30.4,
CN(C)C(=O)Oc1ccc(OCc2nc3ccccc3[nH]2)cc1,91.2,27.3,0,0,52.7,95.2,52.0,31.4,SENP8 confirm=94.4;SENP6 conf=94.5;SENP7 conf=100.3;Casp3 select=96.4;SENP luc ctr=93.0
CN1CCN(C(=O)COc2ccc(-c3nc4ccccc4s3)cc2)CC1,0,47.7,0,0,-,0,71.7,69.0,
COC(=O)[C@H]1[C@H](CO)[C@H]2Cn3c(ccc(-c4cccc(C(=O)N(C)C)c4)c3=O)[C@@H]1N2C(=O)NC(C)C,-,-,-,-,0,-,-,-,
OCC[n+]1c2ccccc2nc2ccc(N3CCOCC3)cc21,52.4,22.2,0,0,-,0,29.7,17.6,SENP8 confirm=0;SENP6 conf=67.7;SENP7 conf=0;Casp3 select=0;SENP luc ctr=0
C[n+]1c(-c2ccccc2)c2cc(N)ccc2c2ccc(N)cc21,81.8,38.9,94.7,92.6,78.6,94.6,0,0,
O=C(CCc1ccccc1)N1Cc2cc(N3CCOCC3)ccc2-n2nncc2C1,-,-,0,-,0,-,-,-,
Cc1ccc(S(=O)(=O)CC(=O)c2cc(C)c(OC(=O)N(C)C)c(C)c2)cc1,0,0,0,0,0,0,-,-,
COCCCn1c(N)c(C(=O)NCc2ccco2)c2nc3ccccc3nc21,92.8,20.6,-,90.5,0,87.0,0,0,SENP8 confirm=0;SENP6 conf=0;SENP7 conf=0;Casp3 select=0;SENP luc ctr=0
CC(C)(C)n1cc(C(=O)c2ccc3ccccc3c2O)cn1,0,49.2,0,57.3,66.7,68.0,59.8,58.0,SENP8 confirm=0;SENP6 conf=0;SENP7 conf=0;Casp3 select=0;SENP luc ctr=0
Cc1cccc(S(=O)(=O)N2[C@@H]3Cn4c(ccc(-c5ccccc5)c4=O)[C@H]2[C@@H](C(=O)O)[C@@H]3CO)c1,-,-,-,-,0,-,-,-,
